The values that follow come from PubChem BioAssay AID624255 (Broad Institute, 2012).

The structures appear in SMILES notation. Values joined by “and” are separate entries in the source; they are usually repeats but may differ in a detail not shown here. Identical values can stand only once. The whole screen tested about 77,000 compounds, of which about 4,600 (6%) were called active. Not shown: some 1% with an inconclusive outcome. Only a selection was taken, and actives are over-represented in it overall. Values without a mark were called inactive.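 How the source made its calls: active means mean inhibition above about 93%, with at least 55% of replicates each passing it (limit read from the data, passing the limit was not always enough); inconclusive means only one of those two conditions holds; inactive means neither condition holds.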

A short description of the assay: T. cruzi intracellular proliferation inhibitors, primary screen, cell-based, beta-gal Tulahuen parasites, NIH3T3 host, luminescence (AID 624255). The conditions noted are these: T. cruzi beta-gal in NIH3T3, GalScreen luminescence, 90 h; at 8.34 µM; stronger effect = higher value.
The term inhibition denotes the drop in the measured response relative to a control, in per cent. On to `O=C(Cc1cccnc1)N1CCCCN2[C@@H](CO)[C@H](c3ccc(C#CC4CCCC4)cc3)[C@@H]2C1`, for which the inhibition was 110% (active).
With `COc1ccc(C#Cc2ccc([C@H]3[C@H](CO)N4CCCCN(C(=O)Cc5ccccc5)C[C@@H]34)cc2)cc1` the figure was 109% (active); with `COC(=O)[C@@H]1[C@@H](CO)[C@@H]2Cn3c(ccc(-c4ccc(F)cc4)c3=O)[C@H]1N2C(C)=O`, -2.43%.
In the case of `O=C(Cc1ccncc1)N1CCCCN2[C@H](CO)[C@@H](c3ccc(C#CC4(O)CCCC4)cc3)[C@H]2C1`, the inhibition was 63%.
As for `COC(=O)[C@H]1[C@H](CO)[C@H]2Cn3c(ccc(-c4cccc(F)c4)c3=O)[C@@H]1N2Cc1ccccc1`, the inhibition was 8.82%.
Turning to `OC[C@@H]1[C@H]2c3ccccc3NC[C@H]2N1Cc1cccnc1`, the inhibition is 77.8%.
Take `O=C(O)[C@H]1[C@H](CO)[C@H]2Cn3c(ccc(-c4ccccc4F)c3=O)[C@@H]1N2C(=O)c1cccnc1`: the inhibition was 30%.
Turning to `COC(=O)[C@@H]1[C@@H](CO)[C@@H]2Cn3c(ccc(C4=CCCCC4)c3=O)[C@H]1N2CC1CC1`, the inhibition is 48.5%.
With `O=C(Cc1ccncc1)N1CCCCN2[C@@H](CO)[C@H](c3ccc(-c4ccncc4)cc3)[C@@H]2C1` the figure was 60.5%; with `C/C=C/c1ccc([C@H]2[C@H](CO)N3CCCCN(C(=O)Cc4ccncc4)C[C@@H]23)cc1`, 126% (active); with `O=C(Cc1ccccn1)N1CCCCN2[C@@H](CO)[C@@H](c3ccc(C#Cc4ccccc4)cc3)[C@@H]2C1`, 110% (active).
For the compound `COC(=O)[C@H]1[C@H](CO)[C@H]2Cn3c(ccc(C4=CCCC4)c3=O)[C@@H]1N2C(=O)CC1CC1`, the inhibition was 11.8%.
For `O=C(Cc1ccccc1)N1CCCCN2[C@H](C1)[C@H](c1ccc(C#CC3(O)CCCC3)cc1)[C@@H]2CO`, the inhibition was 84.7%.
With `COC(=O)[C@H]1[C@H](CO)[C@H]2Cn3c(ccc(-c4ccccc4F)c3=O)[C@@H]1N2C(=O)C1CCC1`, the inhibition was 44.2%.
Next, `COC(=O)C[C@@H]1CC[C@@H]2NC[C@@H](O)COC[C@H]2O1`: 54.8%.
Turning to `O=C(Cc1ccccn1)N1CCCCN2[C@H](C1)[C@H](c1ccc(-c3ccccc3F)cc1)[C@@H]2CO`, the inhibition was 16.7%.
On to `COc1cccc(-c2ccc([C@H]3[C@H]4CN(C(=O)Cc5ccncc5)CCCCN4[C@H]3CO)cc2)c1`, for which the inhibition is 80.9%.
On to `O=C(Cc1ccccc1)N1CCCCN2[C@H](CO)[C@H](c3ccc(C#Cc4ccccc4)cc3)[C@H]2C1`, for which the inhibition is 94.6%.
On to `O=C(Cc1ccncc1)N1CCCCN2[C@@H](CO)[C@H](c3ccc(C#CC4(O)CCCC4)cc3)[C@@H]2C1`, for which the inhibition was 93.8%.
Take `C[C@H]1CN([C@@H](C)CO)C(=O)CCCn2nncc2CO[C@H]1CN(C)C(=O)Oc1cccc2ccccc12`: the inhibition is -20.3% and -6.68%.
Next, `COc1ccc(-c2ccc([C@H]3[C@H](CO)N4CCCCN(C(=O)Cc5ccncc5)C[C@@H]34)cc2)cc1`: 102% (active); `COc1cccc(-c2ccc3n(c2=O)C[C@@H]2[C@@H](CO)[C@H](C(=O)O)[C@H]3N2C(=O)c2cnccn2)c1`: 39.3%; `N#Cc1cccc(-c2ccc([C@H]3[C@@H](CO)N4CCCCN(C(=O)Cc5cccnc5)C[C@@H]34)cc2)c1`: 61.2%.
Next, `O=C(O)[C@H]1[C@H](CO)[C@H]2Cn3c(cccc3=O)[C@@H]1N2C(=O)c1ccccc1`: 42.5%; `C[C@H]1CN([C@@H](C)CO)C(=O)CCCn2nncc2CO[C@H]1CN(C)C(=O)Oc1ccccc1`: 32% and -17.3%.
